Inconclusive results are not listed. Where a call stands in place of a potency, no number is given. The source made the active and inactive calls. Unless noted, calls follow the shape of the dose curve; as a rule, active = well fitted curve in the direction sought with a large enough effect; inconclusive = small, poorly fitted or top-dose-only effect, or another doubt; inactive = no such curve, though single readings can be large; an effect the other way counts as inactive or inconclusive.
Key:
[1] = AP1 Signaling Pathway (AID 357; active = well fitted curve in either direction with a large enough effect, not every such curve was filed as active;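 also: ME-180 reporter cells stimulated with EGF at its EC50 level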)
In short: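 In this screen, ME-180 cells in Opti-MEM with 0.5% dialyzed FBS received EC50 EGF and compound titrations for 5 h. AP-1 reporter beta-lactamase was detected via CCF4 ratio, giving AC50 for positive and negative modulators.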

[2] = Stat Signaling Pathway (AID 446; active = well fitted curve in either direction with a large enough effect, not every such curve was filed as active;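 also: ME-180 cervical cancer cells given 40 pM IL-6 alongside compound; SIE-controlled beta-lactamase reporter measured as 460/530 nm FRET emission ratio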)
In short: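 Emission at 460 and 530 nm (excitation 405 nm) reports SIE-controlled beta-lactamase in ME-180 cells. Cells received compound with 40 pM IL-6 for 5 hrs at 37 C; data scaled between 300 pM IL-6 and 125 nM JAK-inhibitor controls.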

[3] = molecular target: Glucocorticoid receptor (Homo sapiens) (UniProt P04150); experiment: GR-GFP Redistribution (AID 450;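 active = compounds whose dose series gives a full or clear partial fitted curve of increased nuclear translocation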; also: potency is read from the fitted curve at half-maximal effect); details: U2OS GR-GFP nuclear translocation, laser cytometry, 2 h
Glucocorticoid receptor (Homo sapiens), sequence (P04150 whole entry, looked up, the tested form may be a part): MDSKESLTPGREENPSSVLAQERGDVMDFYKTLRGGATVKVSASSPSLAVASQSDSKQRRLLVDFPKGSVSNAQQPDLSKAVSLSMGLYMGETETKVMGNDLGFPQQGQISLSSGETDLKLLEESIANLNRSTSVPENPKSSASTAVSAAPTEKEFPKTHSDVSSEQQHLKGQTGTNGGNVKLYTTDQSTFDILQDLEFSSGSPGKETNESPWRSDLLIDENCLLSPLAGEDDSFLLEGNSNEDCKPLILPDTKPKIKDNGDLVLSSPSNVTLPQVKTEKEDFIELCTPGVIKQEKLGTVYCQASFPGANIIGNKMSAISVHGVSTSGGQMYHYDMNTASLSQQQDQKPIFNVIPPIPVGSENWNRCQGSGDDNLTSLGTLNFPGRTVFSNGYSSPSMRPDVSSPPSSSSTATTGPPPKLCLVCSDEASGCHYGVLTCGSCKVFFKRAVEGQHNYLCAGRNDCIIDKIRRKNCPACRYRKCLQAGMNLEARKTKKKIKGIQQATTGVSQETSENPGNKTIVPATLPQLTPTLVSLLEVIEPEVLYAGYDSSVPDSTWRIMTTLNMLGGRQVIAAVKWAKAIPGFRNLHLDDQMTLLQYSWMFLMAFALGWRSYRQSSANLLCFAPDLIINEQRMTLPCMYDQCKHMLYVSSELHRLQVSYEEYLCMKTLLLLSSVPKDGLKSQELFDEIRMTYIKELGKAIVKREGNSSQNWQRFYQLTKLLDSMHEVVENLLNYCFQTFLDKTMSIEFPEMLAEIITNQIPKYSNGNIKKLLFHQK

[4] = molecular target: Mitogen-activated protein kinase 10 (Mus musculus) (UniProt Q61831); experiment: JNK3 AlphaScreen Assay (AID 530; active = well fitted curve in either direction with a large enough effect, not every such curve was filed as active;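 also: kinase came from lysate of stimulated human HepG2 cells; signal reports phosphorylation of biotinylated GST-cJun 1-79 at Ser73 with 10 µM ATP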)
In short: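 Biotinylated GST-cJun(1-79) served as substrate for JNK3 in HepG2 lysates stimulated with IL-1beta and TNF-alpha. ATP was 10 uM final, pH 7.6. Ser73 phosphorylation was quantified by AlphaScreen (680 nm excitation).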

[5] = molecular target: 3',5'-cyclic-AMP phosphodiesterase 4B (Homo sapiens) (UniProt Q07343); experiment: qHTS Assay for Inhibitors of PDE-IV (AID 607; active = well fitted activation curve with a large enough effect in the main read-out, with a control signal flat, not every such curve was filed as active)
3',5'-cyclic-AMP phosphodiesterase 4B (Homo sapiens), sequence (Q07343 whole entry, looked up): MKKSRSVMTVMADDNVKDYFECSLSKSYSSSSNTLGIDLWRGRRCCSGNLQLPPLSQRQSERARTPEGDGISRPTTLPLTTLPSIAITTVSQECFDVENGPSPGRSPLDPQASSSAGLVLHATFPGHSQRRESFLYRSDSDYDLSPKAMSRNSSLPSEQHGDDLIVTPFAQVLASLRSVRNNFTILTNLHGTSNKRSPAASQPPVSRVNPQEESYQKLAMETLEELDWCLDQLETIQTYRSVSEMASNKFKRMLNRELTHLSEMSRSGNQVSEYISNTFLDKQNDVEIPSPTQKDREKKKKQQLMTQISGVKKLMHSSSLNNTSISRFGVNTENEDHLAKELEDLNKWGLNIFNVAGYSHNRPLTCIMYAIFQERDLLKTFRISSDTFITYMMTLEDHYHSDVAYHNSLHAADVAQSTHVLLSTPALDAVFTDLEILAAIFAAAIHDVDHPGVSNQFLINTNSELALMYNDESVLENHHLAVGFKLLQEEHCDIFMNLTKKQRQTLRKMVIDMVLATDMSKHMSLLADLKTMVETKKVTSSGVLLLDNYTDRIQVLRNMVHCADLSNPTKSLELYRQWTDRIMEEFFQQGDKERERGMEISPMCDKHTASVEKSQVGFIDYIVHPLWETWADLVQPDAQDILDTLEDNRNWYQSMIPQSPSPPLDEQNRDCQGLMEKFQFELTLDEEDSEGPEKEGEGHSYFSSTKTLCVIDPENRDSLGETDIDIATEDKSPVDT
In short: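 The readout is membrane depolarisation from a cAMP-sensing CNG channel, detected with a potential dye at ex 535/em 590. Cells were HEK293-derived (endogenous PDE-IV) at 1000 cells/well, titrated up to 22.9 uM final.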

[6] = qHTS Assay for Lipid Storage Modulators (AID 1519; calls by dose curve); details: Drosophila S3 cells, BODIPY lipid droplet/cell ratio, laser cytometry, cells loaded with oleic acid; for activity change, negative = inhibition: at 25.7 µM (top of the series)
In short: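 Cells seeded at 5,000 per well were treated with compounds over a concentration series and loaded with oleic acid (400 uM, as added). Lipid droplet fluorescence (488 nm excitation, 500-530 nm channel) was read by laser-scanning cytometry and normalized to 20 uM Triacsin C.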

[7] = molecular target: ATP-dependent 6-phosphofructokinase (Trypanosoma brucei brucei) (UniProt O15648); experiment: qHTS Assay to Find Inhibitors of T. brucei phosphofructokinase: hit validation (AID 492961);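 also: luminescence reports ADP formed as PFK phosphorylates fructose-6-phosphate with ATP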
ATP-dependent 6-phosphofructokinase (Trypanosoma brucei brucei), sequence (O15648 whole entry, looked up): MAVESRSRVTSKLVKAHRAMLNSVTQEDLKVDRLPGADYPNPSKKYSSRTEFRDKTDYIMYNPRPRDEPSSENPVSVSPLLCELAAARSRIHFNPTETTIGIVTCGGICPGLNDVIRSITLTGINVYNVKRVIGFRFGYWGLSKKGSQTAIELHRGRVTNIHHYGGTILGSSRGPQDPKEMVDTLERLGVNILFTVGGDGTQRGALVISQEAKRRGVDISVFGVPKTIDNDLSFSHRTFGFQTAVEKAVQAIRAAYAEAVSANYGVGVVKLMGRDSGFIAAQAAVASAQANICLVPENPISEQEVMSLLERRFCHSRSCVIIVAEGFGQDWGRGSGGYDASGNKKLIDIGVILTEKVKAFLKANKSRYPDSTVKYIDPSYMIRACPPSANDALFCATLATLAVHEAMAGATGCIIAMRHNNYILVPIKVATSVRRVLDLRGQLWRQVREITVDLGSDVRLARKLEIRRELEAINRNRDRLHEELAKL
In short: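 Reaction: 0.1 M triethanolamine pH 8.0, 5 mM MgCl2, F6P 0.5 mM, ATP 0.1 mM, PFK 1.25 nM, 45 min RT. Read-out: ADP-Glo luminescence. Analysis: concentration-response fits, classed by r2 and efficacy.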

[8] = molecular target: Ubiquitin carboxyl-terminal hydrolase 1 (Homo sapiens) (UniProt O94782); experiment: Inhibitors of USP1/UAF1: Pilot qHTS (AID 504865);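 also: rhodamine fluorescence freed from ubiquitin-rhodamine substrate followed over time; top concentration of the series differs between compounds; nearly all actives have a fitted effect of over 35% in size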
Ubiquitin carboxyl-terminal hydrolase 1 (Homo sapiens), sequence (O94782 whole entry, looked up): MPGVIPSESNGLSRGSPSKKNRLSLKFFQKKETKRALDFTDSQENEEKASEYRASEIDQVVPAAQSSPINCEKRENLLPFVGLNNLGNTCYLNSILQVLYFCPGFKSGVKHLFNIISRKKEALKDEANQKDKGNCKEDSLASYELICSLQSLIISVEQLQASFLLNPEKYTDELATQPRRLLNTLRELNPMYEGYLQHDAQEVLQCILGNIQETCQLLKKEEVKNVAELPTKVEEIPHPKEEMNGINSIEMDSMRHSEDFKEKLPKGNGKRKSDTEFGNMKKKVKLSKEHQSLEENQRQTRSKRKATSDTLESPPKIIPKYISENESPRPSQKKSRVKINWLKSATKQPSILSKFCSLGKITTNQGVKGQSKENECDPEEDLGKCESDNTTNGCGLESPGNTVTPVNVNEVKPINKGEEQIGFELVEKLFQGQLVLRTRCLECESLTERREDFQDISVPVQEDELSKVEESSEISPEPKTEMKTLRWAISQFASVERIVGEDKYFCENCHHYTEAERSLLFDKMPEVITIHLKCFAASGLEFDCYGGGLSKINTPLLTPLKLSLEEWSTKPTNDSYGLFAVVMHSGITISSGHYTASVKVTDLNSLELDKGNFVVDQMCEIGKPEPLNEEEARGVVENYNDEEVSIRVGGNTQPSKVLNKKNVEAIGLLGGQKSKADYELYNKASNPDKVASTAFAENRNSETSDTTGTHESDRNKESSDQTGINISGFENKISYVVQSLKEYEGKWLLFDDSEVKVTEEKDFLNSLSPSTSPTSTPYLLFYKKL
In short: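 USP1/UAF1 complex (1nM) preincubated with compound 15 min at room temperature, then Ub-Rho substrate (150nM final) added. Fluorescence read kinetically at 480/540 nm, 6 reads every 60 seconds. Buffer: 50mM HEPES pH 7.8, 0.5mM EDTA, 0.1 mg/ml BSA, 1mM TCEP, 0.01% Tween-20.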

[9] = S16 Schwann cell PMP22 intronic element firefly luciferase assay (AID 624032); also: nearly all actives have a fitted effect of over 30% in size; also: potency is read from the fitted curve at half-maximal effect
In short: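 Rat S16 Schwann cells stably carrying a PMP22 intronic element-driven Fluc reporter were seeded overnight, then exposed to compounds for 24 h at 37 °C. Luminescence was normalized to PTC124 (positive control) and DMSO (0% activity).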

[10] = qHTS profiling for inhibitors of Plasmodium falciparum proliferation (AID 504749); also: nearly all actives have a fitted effect of over 60% in size; details: P. falciparum in erythrocytes, SYBR Green DNA, 72 h, at 12.8 µM (top of the series)
In short: (§1)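 Fluorescence of SYBR Green-bound parasite DNA, read at 485/535 nm, served as the growth measure. Infected erythrocytes were cultured with compound 72 h; artemisinin (0.29 uM) and DMSO wells defined the normalization range.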

C2A = experiment: as above; details: P. falciparum in erythrocytes, SYBR Green DNA, 72 h; series mostly up to 12.8 µM
In short: as §1

CP201 = experiment: as above; details: P. falciparum in erythrocytes, SYBR Green DNA, 72 h; series mostly up to 12.8 µM
In short: as §1

CP238 = experiment: as above; details: P. falciparum in erythrocytes, SYBR Green DNA, 72 h; series mostly up to 12.8 µM
In short: as §1

CP250 = experiment: as above; details: P. falciparum in erythrocytes, SYBR Green DNA, 72 h; series mostly up to 12.8 µM
In short: as §1

FAB9 = experiment: as above; details: P. falciparum in erythrocytes, SYBR Green DNA, 72 h; series mostly up to 12.8 µM
In short: as §1

JCK = experiment: as above; details: P. falciparum in erythrocytes, SYBR Green DNA, 72 h; series mostly up to 12.8 µM
In short: as §1

PC49 = experiment: as above; details: P. falciparum in erythrocytes, SYBR Green DNA, 72 h; series mostly up to 12.8 µM
In short: as §1

SC27B = experiment: as above; details: P. falciparum in erythrocytes, SYBR Green DNA, 72 h; series mostly up to 12.8 µM
In short: as §1

[11] = NFAT Signaling Pathway (AID 444; active = well fitted curve in either direction with a large enough effect, not every such curve was filed as active;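 also: carbachol stimulus at about its EC50 of 1 µM final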); details: Jurkat NFAT-bla M1, carbachol, beta-lactamase ratio, 5 h; at 17.2 µM (top of the series) unless noted
In short: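 Jurkat cells carrying an NFAT-driven β-lactamase reporter and co-transfected muscarinic M1 receptor were treated with compound plus carbachol (1 uM final, an EC50 level) for 5 h at 37 °C. CCF4 loading followed for 1 h at RT; 460/530 nm ratio gave %activity.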

[12] = molecular target: Glucocorticoid receptor (Homo sapiens) (UniProt P04150); experiment: GR-EFC Redistribution (AID 451; calls by dose curve; also: potency is read from the fitted curve at half-maximal effect); details: CHO-K1 GR-EFC translocation, beta-gal luminescence, 2 h
In short: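 CHO-K1 cells stably expressing nuclear-localized β-gal enzyme acceptor and GR fused C-terminally to the enzyme donor fragment; ligand-driven nuclear translocation restores β-gal by complementation. Compounds titrated up to 46 uM final, 2 h at 37 °C; luminescence read.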

[13] = measured here: cell count channel max response
[14] = measured here: lipid channel max response

Compound: CC(=O)[C@@H]1CC[C@@H]2[C@@H]3C[C@H](C)C4=CC(=O)CC[C@@]4(C)[C@H]3[C@H](O)C[C@]21C
- outcome [1]: inactive
- outcome [2]: inactive
- Potency [3]: 0.0015 µM (active)
- Potency [4]: inactive
- outcome [5]: inactive
- activity change, negative = inhibition [6]: -5.46% (inactive)
- max response [6, 13]: -5.95%
- max response [6, 14]: -15.5%
- outcome [7]: inactive
- Potency [8]: inactive
- Potency [9]: inactive
- activity, negative = inhibition ([10]; parasite line A): 0.756% (inactive)
- activity, negative = inhibition ([10]; parasite line B): -6.03% (inactive)
- Potency (C2A): inactive
- Potency (CP201): inactive
- Potency (CP238): inactive
- Potency (CP250): inactive
- Potency (FAB9): inactive
- Potency (JCK): inactive
- Potency (PC49): inactive
- Potency (SC27B): inactive

Compound: C[C@H](N[C@@H](C)COc1ccccc1)[C@H](O)c1ccc(O)cc1
- outcome [1]: inactive
- activity change, negative = inhibition [11]: -9.06% (inactive)
- outcome [2]: inactive
- Potency [3]: > 20.6 µM (inactive)
- Potency [12]: > 20.6 µM (inactive)
- Potency [4]: inactive
- activity change, negative = inhibition [6]: 0.23% (inactive)
- max response [6, 13]: -4.01%
- max response [6, 14]: -3.47%
- outcome [7]: inactive
- Potency [8]: inactive
- Potency [9]: 1.55 µM (active)
- activity, negative = inhibition ([10]; parasite line A): 2.67% (inactive)
- activity, negative = inhibition ([10]; parasite line B): 10.2% (inactive)
- Potency (C2A): inactive
- Potency (CP201): inactive
- Potency (CP238): inactive
- Potency (CP250): inactive
- Potency (FAB9): inactive
- Potency (JCK): inactive
- Potency (PC49): inactive
- Potency (SC27B): inactive

Compound: Nc1ccn([C@@H]2CC[C@H](CO)O2)c(=O)n1
- outcome [1]: inactive
- outcome [2]: inactive
- Potency [4]: inactive
- outcome [5]: inactive
- activity change, negative = inhibition [6]: -3.47% (inactive)
- max response [6, 13]: -4.3%
- max response [6, 14]: -6.51%

Compound: CN(C)CCn1nnnc1SCC1=C(C(=O)O)N2C(=O)[C@@H](NC(=O)Cc3csc(N)n3)[C@@H]2SC1
- outcome [1]: inactive
- activity change, negative = inhibition [11]: -2.63% (inactive)
- outcome [2]: inactive
- Potency [3]: > 20.6 µM (inactive)
- Potency [12]: > 20.6 µM (inactive)
- Potency [4]: inactive
- outcome [5]: inactive
- activity change, negative = inhibition [6]: -0.351% (inactive)
- max response [6, 13]: -8.06%
- max response [6, 14]: -8.86%
- outcome [7]: inactive
- Potency [8]: inactive
- Potency [9]: inactive
- activity, negative = inhibition ([10]; parasite line A): 0.61% (inactive)
- activity, negative = inhibition ([10]; parasite line B): 1.06% (inactive)
- Potency (C2A): inactive
- Potency (CP201): inactive
- Potency (CP238): inactive
- Potency (CP250): inactive
- Potency (FAB9): inactive
- Potency (PC49): inactive
- Potency (SC27B): inactive

Compound: CCN[C@@H]1CN(CCCOC)S(=O)(=O)c2sc(S(N)(=O)=O)cc21
- outcome [1]: inactive
- activity change, negative = inhibition [11]: -3.14% (inactive)
- outcome [2]: inactive
- Potency [3]: > 20.6 µM (inactive)
- Potency [12]: > 20.6 µM (inactive)
- Potency [4]: inactive
- outcome [5]: inactive
- activity change, negative = inhibition [6]: 1.92% (inactive)
- max response [6, 13]: -3.42%
- max response [6, 14]: -8.18%
- outcome [7]: inactive
- Potency [8]: inactive
- Potency [9]: inactive
- activity, negative = inhibition ([10]; parasite line A): -7.28% (inactive)
- activity, negative = inhibition ([10]; parasite line B): 4.88% (inactive)
- Potency (C2A): inactive
- Potency (CP201): inactive
- Potency (CP238): inactive
- Potency (CP250): inactive
- Potency (FAB9): inactive
- Potency (JCK): inactive
- Potency (PC49): inactive
- Potency (SC27B): inactive
